The results in this text go back to PubChem BioAssay (EPA / NIEHS).

In assay [1] the target is Oxysterols receptor LXR-beta (Homo sapiens) (UniProt P55055). The assay can be described thus: ATG_LXRb_TRANS: Attagene TRANS-FACTORIAL HepG2 Assay for human Liver X Receptor beta (LXRb) (AID 2282981; active means hit-call score of the fitted dose curve at least 0.9, where 1 is the maximum). As to conditions: HepG2 Attagene TRANS GAL4-LXRb reporter, mRNA. The procedure, abridged:
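Multiplexed reporter assay, HepG2, 24 h dosing. Fluorescence of labelled RT-PCR products after capillary electrophoresis gives transcript level; positive fitting direction relative to DMSO.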

Assay [2] in a line: ATG_M_06_TRANS: Attagene TRANS-FACTORIAL HepG2 Assay for M06 Transcription Factor (Internal Marker) (AID 2282983; active means hit-call score of the fitted dose curve at least 0.9, where 1 is the maximum). As to conditions: HepG2 Attagene TRANS M06 internal marker reporter. An outline of the steps:
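mRNA levels of a reporter transcript, quantified as FAM fluorescence on capillary electrophoresis, served as readout. HepG2 cells expressing exogenous GAL4-chimera reporter constructs were exposed for 24 h. Gain of signal over DMSO was evaluated.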

The target in assay [3] is Nuclear receptor subfamily 4 group A member 2 (Homo sapiens) (UniProt P43354). The assay can be described thus: ATG_NURR1_TRANS: Attagene TRANS-FACTORIAL HepG2 Assay for human Nuclear Receptor Related Protein 1 (NURR1) (AID 2282985; active means hit-call score of the fitted dose curve at least 0.9, where 1 is the maximum). As to conditions: HepG2 Attagene TRANS reporter, mRNA readout. An outline of the steps:
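Endpoint: reporter mRNA increase relative to DMSO. HepG2 cells transfected with reporter units, treated 24 h; RNA processed by RT-PCR, labelling, HpaI digestion and capillary electrophoresis.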

The target of assay [4] is Transcriptional activator Myb (Homo sapiens) (UniProt P10242). Briefly: ATG_Myb_CIS: Attagene CIS-FACTORIAL HepG2 Assay for human Myeloblastosis (Myb) Proto-Oncogene Transcription Factor (AID 2282986). As to conditions: HepG2 Attagene CIS-FACTORIAL Myb reporter transcription; actives raise or lower the signal. An outline of the steps:
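Multiplexed cis-reporter system in HepG2: transient transfection, 24 h treatment, mRNA readout by RT-PCR and capillary electrophoresis. Both increases and decreases are scored versus DMSO negative control.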

In assay [5] the target is Nuclear respiratory factor 1 (Homo sapiens) (UniProt Q16656). Briefly: ATG_NRF1_CIS: Attagene CIS-FACTORIAL HepG2 Assay for human Nuclear Respiratory Factor 1 (NRF1) Orphan Gene (AID 2282987). As to conditions: HepG2 NRF1 cis-element reporter, Attagene multiplex; actives raise or lower the signal. The procedure, abridged:
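Endogenous factor activity was captured via cis-element-driven reporter transcripts in HepG2 cells. Following 24 h chemical treatment, transcripts were quantified by RT-PCR and capillary electrophoresis.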

Assay [6] is described as follows: ATG_NF_kB_CIS: Attagene CIS-FACTORIAL HepG2 Assay for human Nuclear Factor Kappa B (NF-kB) (AID 2282991). As to conditions: HepG2 Attagene cis-factorial NF-kB reporter mRNA; actives raise or lower the signal. An outline of the steps:
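After 24 h compound incubation, transfected HepG2 cells yield total RNA; reporter cDNA is PCR-amplified, end-labelled with 6-FAM, HpaI-digested and analysed on a genetic analyser. Endogenous factor activity, DMSO-referenced bidirectional fit.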

Assay [7] is described as follows: ATG_Oct_MLP_CIS: Attagene CIS-FACTORIAL HepG2 Assay for human Octamer-Binding Transcription Factor (Oct) (AID 2282993). As to conditions: HepG2 Attagene cis-factorial Oct reporter, mRNA; actives raise or lower the signal. An outline of the steps:
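Read-out: reporter mRNA via RT-PCR plus capillary electrophoresis of 6-FAM-labelled fragments. Transiently transfected HepG2, 24 h exposure, endogenous TF activity on cis elements. Gain or loss of signal fitted relative to DMSO.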

Assay [8] deals with Cellular tumor antigen p53 (Homo sapiens) (UniProt P04637). Briefly: ATG_p53_CIS: Attagene CIS-FACTORIAL HepG2 Assay for human p53 Transcription Factor (AID 2282994). As to conditions: HepG2 p53 cis-element reporter, Attagene mRNA; actives raise or lower the signal. The procedure, abridged:
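In HepG2 cells, reporter transcription units under cis-regulatory promoters were transiently introduced. Following 24 h treatment, RNA was processed to labelled, digested cDNA fragments read by capillary electrophoresis; fitting was bidirectional versus DMSO.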

Assay [9] is described as follows: BSK_3C_TissueFactor: BioMAP Diversity Plus: 3C Assay for Tissue Factor Biomarker Activity (AID 2282997). As to conditions: BioMAP 3C HUVEC, tissue factor biomarker readout; actives raise or lower the signal. An outline of the steps:
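Tissue Factor measured by ELISA, 24 h after treatment of primary HUVEC in the BioMAP 3C setting.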

Assay [10] can be described thus: BSK_3C_uPAR: BioMAP Diversity Plus: 3C Assay for Urokinase-type plasminogen activator receptor (uPAR) Biomarker Activity (AID 2282998). As to conditions: BioMAP 3C HUVEC, uPAR biomarker ELISA; actives raise or lower the signal. An outline of the steps:
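HUVEC primary cells; 24 h post-dose; uPAR by ELISA; gain or loss of signal fitted bidirectionally vs DMSO baseline.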
A general note: An ELISA detects its analyte on a solid surface through an enzyme-linked reagent.

A short description of assay [11]: BSK_3C_VCAM1: BioMAP Diversity Plus: 3C Assay for Vascular cell adhesion molecule 1 (VCAM1) Biomarker Activity (AID 2282999). As to conditions: BioMAP 3C HUVEC, VCAM1 ELISA, cytokine-stimulated; actives raise or lower the signal. An outline of the steps: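 HUVEC primary cells, 24 h compound exposure; VCAM-1 by ELISA; gain/loss of signal fitted bidirectionally vs DMSO baseline.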

For assay [12], the target named is Hepatocyte nuclear factor 4-alpha (Homo sapiens) (UniProt P41235). Briefly: ATG_HNF4a_TRANS: Attagene TRANS-FACTORIAL HepG2 Assay for human Hepatocyte Nuclear Factor 4 alpha (HNF4a) (AID 2282982; active means hit-call score of the fitted dose curve at least 0.9, where 1 is the maximum). As to conditions: HepG2 HNF4a transactivation reporter, mRNA readout. The procedure, abridged: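 Endpoint reflects transcriptional activation of a GAL4-UAS reporter by an HNF4a-GAL4 chimera in transfected HepG2 cells, 24 h post-dosing. Fluorescence from RT-PCR products separated by capillary electrophoresis; DMSO baseline.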
Chain of Hepatocyte nuclear factor 4-alpha (Homo sapiens) (P41235 whole entry, looked up, the tested form may be a part): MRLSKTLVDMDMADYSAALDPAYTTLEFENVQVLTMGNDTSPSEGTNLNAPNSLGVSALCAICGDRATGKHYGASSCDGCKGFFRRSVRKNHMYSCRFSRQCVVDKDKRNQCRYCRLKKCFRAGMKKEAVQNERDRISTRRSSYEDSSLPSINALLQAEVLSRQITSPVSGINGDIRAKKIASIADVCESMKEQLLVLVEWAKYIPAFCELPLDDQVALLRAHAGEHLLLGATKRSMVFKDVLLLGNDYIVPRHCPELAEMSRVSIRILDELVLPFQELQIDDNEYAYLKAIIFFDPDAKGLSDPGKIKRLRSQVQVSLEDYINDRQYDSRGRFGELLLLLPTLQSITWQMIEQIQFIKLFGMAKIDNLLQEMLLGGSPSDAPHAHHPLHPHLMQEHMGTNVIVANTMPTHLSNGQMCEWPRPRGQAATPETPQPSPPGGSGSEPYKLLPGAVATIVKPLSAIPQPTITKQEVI

Assay [13] can be described thus: ATG_M_32_TRANS: Attagene TRANS-FACTORIAL HepG2 Assay for M32 Transcription Factor (Internal Marker) (AID 2282984; active means hit-call score of the fitted dose curve at least 0.9, where 1 is the maximum;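 further: transcript level of a background control reporter unit measured by RT-PCR and capillary electrophoresis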). As to conditions: HepG2 Attagene TRANS M32 internal marker reporter. An outline of the steps:
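Internal-marker readout from a multiplexed transcription reporter panel. HepG2 cells were transfected with GAL4-UAS reporter units, treated 24 hours, and reporter transcript levels determined by fluorescence after RT-PCR and capillary separation.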

The target in assay [14] is Myc proto-oncogene protein (Homo sapiens) (UniProt P01106). The assay can be described thus: ATG_Myc_CIS: Attagene CIS-FACTORIAL HepG2 Assay for human Myelocytomatosis (Myc) Proto-Oncogene Transcription Factor (AID 2282990). As to conditions: HepG2, Attagene cis-reporter transcription factor activity; actives raise or lower the signal. The procedure, abridged: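 Transiently transfected HepG2 cells bearing cis-promoter reporter units for endogenous transcription factors; 24 h exposure. Reporter mRNA measured by RT-PCR, 6-FAM primer extension, HpaI cut and capillary electrophoresis; bidirectional fit relative to DMSO.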
Chain of Myc proto-oncogene protein (Homo sapiens) (P01106 whole entry, looked up): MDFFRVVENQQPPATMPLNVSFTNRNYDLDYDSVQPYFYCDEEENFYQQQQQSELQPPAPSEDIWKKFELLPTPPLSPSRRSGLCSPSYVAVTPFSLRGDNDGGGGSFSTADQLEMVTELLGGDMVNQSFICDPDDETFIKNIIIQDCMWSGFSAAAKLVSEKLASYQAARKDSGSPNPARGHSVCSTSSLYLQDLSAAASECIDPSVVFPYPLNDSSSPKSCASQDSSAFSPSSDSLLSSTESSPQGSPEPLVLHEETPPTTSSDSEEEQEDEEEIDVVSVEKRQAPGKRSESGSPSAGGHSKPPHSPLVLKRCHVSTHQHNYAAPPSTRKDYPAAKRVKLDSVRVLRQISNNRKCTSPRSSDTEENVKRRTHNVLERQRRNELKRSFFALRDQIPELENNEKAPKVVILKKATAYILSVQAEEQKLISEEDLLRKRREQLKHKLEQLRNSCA

Assay [15] in a line: ATG_NRF2_ARE_CIS: Attagene CIS-FACTORIAL HepG2 Assay for human Nuclear Factor Erythroid 2 Related Factor 2 (NFR2) response to Antioxidant Response Elements (ARE) (AID 2282992).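 On AC50: reporter mRNA level measured by RT-PCR and capillary electrophoresis fluorescence.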 As to conditions: HepG2 Attagene ARE/NRF2 reporter, transcription factor activity; actives raise or lower the signal. The procedure, abridged:
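Using transiently transfected HepG2 cells exposed for 24 h, reporter mRNA levels were determined by RT-PCR with fluorescent primer extension and capillary electrophoresis, analysed for gain or loss of signal against DMSO.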

Assay [16] concerns the target Oxysterols receptor LXR-alpha (Homo sapiens) (UniProt Q13133). Briefly: ATG_LXRa_TRANS: Attagene TRANS-FACTORIAL HepG2 Assay for human Liver X Receptor alpha (LXRa) (AID 2282980; active means hit-call score of the fitted dose curve at least 0.9, where 1 is the maximum). As to conditions: HepG2 Attagene TRANS reporter, LXRa transactivation. The procedure, abridged: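 HepG2 cells transiently transfected with GAL4-UAS reporter units for chimeric NR-Gal4 proteins, exposed to chemicals for 24 h. Reporter mRNA quantified by RT-PCR and capillary electrophoresis; gain of signal fitted relative to DMSO.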

Assay [17] can be described thus: ATG_NFI_CIS: Attagene CIS-FACTORIAL HepG2 Assay for human Nuclear Factor I (NFI) (AID 2282989). As to conditions: HepG2 cis-regulatory reporter, NFI response element transcription; actives raise or lower the signal. The procedure, abridged: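 Read-out: reporter mRNA via RT-PCR plus capillary electrophoresis with fluorescence detection. Transiently transfected HepG2 (endogenous TF activity on cis promoters), 24 h compound exposure; gain or loss of signal fitted against DMSO.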

The target of assay [18] is Glucocorticoid receptor (Homo sapiens) (UniProt P04150). The assay can be described thus: ATG_GR_TRANS: Attagene TRANS-FACTORIAL HepG2 Assay for human Glucocorticoid Receptor (GR) (AID 2282978; active means hit-call score of the fitted dose curve at least 0.9, where 1 is the maximum;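 further: activators score as hits since higher reporter transcript over DMSO is fitted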). As to conditions: HepG2 Attagene TRANS GR reporter, mRNA transcription. The procedure, abridged:
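HepG2 transient transfection, multiple reporter units, GAL4-UAS under NR-GAL4 chimera control. 24 h treatment. Reporter mRNA by RT-PCR/CE fluorescence, DMSO as negative control.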

For assay [19], the target named is Bile acid receptor (Homo sapiens) (UniProt Q96RI1). Briefly: ATG_FXR_TRANS: Attagene TRANS-FACTORIAL HepG2 Assay for Farnesoid X Receptor (FXR) (AID 2282979; active means hit-call score of the fitted dose curve at least 0.9, where 1 is the maximum;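 further: hits raise reporter mRNA above DMSO so AC50 marks FXR activation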). As to conditions: HepG2 Attagene TRANS FXR-GAL4 reporter transcription. An outline of the steps: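 HepG2 cells were transiently transfected with GAL4-UAS reporters driven by chimeric NR-Gal4 proteins and dosed for 24 h. Reporter mRNA was quantified by RT-PCR, fluorescent labelling, HpaI digestion and capillary electrophoresis, with gain of signal scored versus DMSO.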
Chain of Bile acid receptor (Homo sapiens) (Q96RI1 whole entry, looked up, the tested form may be a part): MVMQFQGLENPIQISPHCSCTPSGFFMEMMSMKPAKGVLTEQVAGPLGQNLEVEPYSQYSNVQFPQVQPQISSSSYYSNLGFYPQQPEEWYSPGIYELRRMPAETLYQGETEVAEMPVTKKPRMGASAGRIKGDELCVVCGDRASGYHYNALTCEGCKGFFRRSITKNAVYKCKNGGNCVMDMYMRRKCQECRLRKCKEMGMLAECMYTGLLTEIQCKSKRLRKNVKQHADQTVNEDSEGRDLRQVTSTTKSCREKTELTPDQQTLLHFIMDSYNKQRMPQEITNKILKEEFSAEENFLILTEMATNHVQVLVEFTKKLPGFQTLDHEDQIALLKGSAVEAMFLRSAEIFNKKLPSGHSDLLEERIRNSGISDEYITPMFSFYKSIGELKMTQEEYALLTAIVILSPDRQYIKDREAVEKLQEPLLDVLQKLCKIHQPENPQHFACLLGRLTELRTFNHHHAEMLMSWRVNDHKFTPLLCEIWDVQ

Each structure is given as a SMILES string. Records with an inconclusive call do not appear. The source made the active and inactive calls. How the source made its calls, unless noted: active means hit-call score of the fitted dose curve at least 0.9, where 1 is the maximum; inactive means score below 0.9.

Chain of Oxysterols receptor LXR-alpha (Homo sapiens) (Q13133 whole entry, looked up, the tested form may be a part): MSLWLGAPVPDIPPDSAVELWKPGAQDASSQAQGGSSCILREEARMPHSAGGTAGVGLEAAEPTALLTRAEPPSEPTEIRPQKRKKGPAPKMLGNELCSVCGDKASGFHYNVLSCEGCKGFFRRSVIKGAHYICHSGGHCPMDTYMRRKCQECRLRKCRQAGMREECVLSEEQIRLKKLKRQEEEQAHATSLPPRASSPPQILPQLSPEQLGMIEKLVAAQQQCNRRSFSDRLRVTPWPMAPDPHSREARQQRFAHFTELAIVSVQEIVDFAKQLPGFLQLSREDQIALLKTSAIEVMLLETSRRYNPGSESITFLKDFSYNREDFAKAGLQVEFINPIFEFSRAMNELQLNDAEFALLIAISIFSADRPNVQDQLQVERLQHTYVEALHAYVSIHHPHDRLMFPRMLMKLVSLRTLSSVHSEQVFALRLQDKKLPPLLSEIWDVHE
Chain of Oxysterols receptor LXR-beta (Homo sapiens) (P55055 whole entry, looked up, the tested form may be a part): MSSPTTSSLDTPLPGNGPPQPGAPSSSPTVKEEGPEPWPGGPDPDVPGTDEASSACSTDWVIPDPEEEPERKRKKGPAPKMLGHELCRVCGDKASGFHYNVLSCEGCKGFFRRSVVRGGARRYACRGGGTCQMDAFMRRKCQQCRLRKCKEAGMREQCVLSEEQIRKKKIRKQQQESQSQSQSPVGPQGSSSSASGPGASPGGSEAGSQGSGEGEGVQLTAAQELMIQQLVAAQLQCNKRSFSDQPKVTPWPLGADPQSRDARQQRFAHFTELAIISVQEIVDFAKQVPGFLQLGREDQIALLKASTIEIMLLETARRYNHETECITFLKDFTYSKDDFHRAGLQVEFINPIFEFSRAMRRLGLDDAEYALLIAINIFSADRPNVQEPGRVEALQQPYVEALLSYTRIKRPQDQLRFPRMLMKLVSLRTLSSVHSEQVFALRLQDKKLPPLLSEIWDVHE
Chain of Cellular tumor antigen p53 (Homo sapiens) (P04637 whole entry, looked up, the tested form may be a part): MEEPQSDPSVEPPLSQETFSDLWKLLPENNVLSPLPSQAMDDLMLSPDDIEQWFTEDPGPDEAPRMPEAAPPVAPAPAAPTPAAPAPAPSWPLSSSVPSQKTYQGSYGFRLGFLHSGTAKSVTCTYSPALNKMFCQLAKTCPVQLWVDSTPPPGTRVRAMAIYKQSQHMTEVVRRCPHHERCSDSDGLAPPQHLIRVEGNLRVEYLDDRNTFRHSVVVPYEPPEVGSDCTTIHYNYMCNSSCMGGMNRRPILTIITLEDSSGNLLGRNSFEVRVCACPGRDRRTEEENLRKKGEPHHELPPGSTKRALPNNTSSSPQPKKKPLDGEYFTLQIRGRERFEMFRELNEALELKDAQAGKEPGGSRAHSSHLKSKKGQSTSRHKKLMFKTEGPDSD
Chain of Nuclear receptor subfamily 4 group A member 2 (Homo sapiens) (P43354 whole entry, looked up): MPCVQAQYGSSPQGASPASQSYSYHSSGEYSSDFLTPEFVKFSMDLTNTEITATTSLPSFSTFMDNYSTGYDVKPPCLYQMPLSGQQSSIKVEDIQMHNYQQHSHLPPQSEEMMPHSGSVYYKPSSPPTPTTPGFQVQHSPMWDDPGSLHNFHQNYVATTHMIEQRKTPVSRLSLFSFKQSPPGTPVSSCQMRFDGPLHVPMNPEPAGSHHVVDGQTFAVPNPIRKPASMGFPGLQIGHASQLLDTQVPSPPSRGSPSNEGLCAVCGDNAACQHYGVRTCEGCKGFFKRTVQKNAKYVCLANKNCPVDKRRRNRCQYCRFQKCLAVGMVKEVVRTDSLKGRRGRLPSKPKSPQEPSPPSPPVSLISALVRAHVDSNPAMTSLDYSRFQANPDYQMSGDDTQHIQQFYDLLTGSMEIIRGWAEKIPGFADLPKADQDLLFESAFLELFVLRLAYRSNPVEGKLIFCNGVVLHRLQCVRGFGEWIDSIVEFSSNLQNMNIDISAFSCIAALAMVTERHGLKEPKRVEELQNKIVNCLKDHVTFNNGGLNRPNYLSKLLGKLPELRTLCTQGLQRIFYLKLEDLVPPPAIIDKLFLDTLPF
Chain of Transcriptional activator Myb (Homo sapiens) (P10242 whole entry, looked up): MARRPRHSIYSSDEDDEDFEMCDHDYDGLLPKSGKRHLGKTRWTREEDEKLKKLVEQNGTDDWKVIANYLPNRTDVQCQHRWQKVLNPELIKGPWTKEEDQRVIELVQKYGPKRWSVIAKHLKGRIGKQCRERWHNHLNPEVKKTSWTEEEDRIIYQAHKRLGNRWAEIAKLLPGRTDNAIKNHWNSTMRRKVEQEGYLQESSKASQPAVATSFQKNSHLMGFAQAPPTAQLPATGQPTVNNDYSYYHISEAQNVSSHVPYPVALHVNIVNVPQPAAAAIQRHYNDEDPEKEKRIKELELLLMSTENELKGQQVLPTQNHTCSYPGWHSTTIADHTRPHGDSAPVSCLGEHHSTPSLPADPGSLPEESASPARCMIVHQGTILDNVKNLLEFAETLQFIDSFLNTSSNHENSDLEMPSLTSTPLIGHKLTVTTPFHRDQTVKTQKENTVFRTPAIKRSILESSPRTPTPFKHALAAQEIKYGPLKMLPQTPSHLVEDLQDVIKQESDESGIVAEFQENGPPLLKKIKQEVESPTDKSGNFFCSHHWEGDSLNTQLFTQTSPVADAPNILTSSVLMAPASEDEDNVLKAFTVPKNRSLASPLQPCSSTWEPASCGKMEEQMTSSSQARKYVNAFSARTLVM
Chain of Nuclear respiratory factor 1 (Homo sapiens) (Q16656 whole entry, looked up): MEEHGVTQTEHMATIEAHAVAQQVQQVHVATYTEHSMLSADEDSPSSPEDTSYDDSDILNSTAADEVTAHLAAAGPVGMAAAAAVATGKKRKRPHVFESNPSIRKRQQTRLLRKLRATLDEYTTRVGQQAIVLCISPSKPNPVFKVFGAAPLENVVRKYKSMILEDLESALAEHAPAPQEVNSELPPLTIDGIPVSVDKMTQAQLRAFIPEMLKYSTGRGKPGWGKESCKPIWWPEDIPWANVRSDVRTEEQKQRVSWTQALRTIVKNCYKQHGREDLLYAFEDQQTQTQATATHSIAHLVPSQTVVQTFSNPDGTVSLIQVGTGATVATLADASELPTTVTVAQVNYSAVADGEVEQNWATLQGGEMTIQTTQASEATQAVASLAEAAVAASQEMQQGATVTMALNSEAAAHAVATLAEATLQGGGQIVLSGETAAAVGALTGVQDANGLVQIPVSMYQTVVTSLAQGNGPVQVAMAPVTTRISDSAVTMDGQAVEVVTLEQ

By AC50 is commonly meant the concentration at which the activity in the assay is half-maximal. `FC(F)C(F)(F)OCC(Cn1cncn1)c1ccc(Cl)cc1Cl` (stereo not drawn): the result in [1], in assay [2], in assay [3], in [4], in [6] and in [8] was inactive. Besides, the outcome in [9] and in [11] was inactive. Further, the half-maximal activity concentration (AC50) is 39.5 µM (active) in assay [5], 46.5 µM (active) in [7] and 36.7 µM (active) in assay [10].

As for `CCOP(=O)(SC(C)CC)N1CCSC1=O` (stereo not drawn), the outcome in assay [1], in assay [12], in [13], in assay [4], in [5] and in [14] was inactive. The compound was called inactive in [15], in assay [7], in assay [9], in [10] and in assay [11].

In the case of `C[N+]1(C)CCCCC1`, the compound was called inactive in assay [16], in assay [1], in assay [12], in [3], in assay [4] and in assay [5]. Besides, the call in [6], in assay [15], in [7], in assay [8], in [9] and in assay [10] was inactive. Further, in assay [11], the result was inactive.

`C#CC(C)(C)NC(=O)c1cc(Cl)cc(Cl)c1`: the call in assay [16], in [1], in [2], in assay [13], in assay [3] and in assay [4] was inactive. The result in assay [5], in assay [17], in [14], in [6], in assay [8] and in assay [9] was inactive. For the same compound, the result in [10] and in [11] was inactive. The figures for the concentration at half-maximal activity (AC50) in assay [15] and in [7] were 22 µM (active) and 30.6 µM (active), respectively.

Take `CCOC(=O)CC(SP(=O)(OC)OC)C(=O)OCC` (stereo not drawn): the call in assay [18], in assay [16], in assay [1], in [4], in assay [5] and in assay [14] was inactive. Further, the outcome in assay [6], in assay [7], in [8], in assay [9], in assay [10] and in [11] was inactive. Moreover, the half-maximal activity concentration (AC50) in [15] was 21.9 µM (active).

Take `Cc1cc(C2CC2)nc(Nc2ccccc2)n1`: the call in [19], in assay [16], in assay [1], in assay [12], in [2] and in assay [13] was inactive. Moreover, the result in assay [3], in assay [8], in assay [9], in assay [10] and in assay [11] was inactive. The AC50 in assay [4] is 79.1 µM (active); in assay [5] it was 76 µM (active); in [15], 13 µM (active); in assay [7] it was 15.7 µM (active).

For the compound `CCC(CC)Nc1c([N+](=O)[O-])cc(C)c(C)c1[N+](=O)[O-]`, the outcome in [19], in assay [1], in assay [2], in [13], in assay [3] and in [4] was inactive. The result in [5], in assay [6], in [7], in [9] and in assay [10] was inactive. Also, the AC50 is 14.4 µM (active) in assay [15], 72.9 µM (active) in assay [8] and 17.1 µM (active) in assay [11].

As to `CC(C)[C@H](C(=O)O[C@H](C#N)c1cccc(Oc2ccccc2)c1)c1ccc(Cl)cc1`, the call in [12], in [4], in assay [5], in assay [17], in [14] and in assay [6] was inactive. Besides, the result in [7], in assay [8], in [9], in [10] and in assay [11] was inactive.

On to `C[Si](Cn1cncn1)(c1ccc(F)cc1)c1ccc(F)cc1`, for which the call in assay [16], in assay [1], in [12], in assay [2], in assay [13] and in assay [3] was inactive. The call in assay [4], in [14], in assay [8], in [9], in assay [10] and in [11] was inactive. In addition, the AC50 in [5] was 73.7 µM (active); in assay [7] it was 39.1 µM (active).
